Results filed as inconclusive are left out. The source made the active and inactive calls. How the source made its calls: active means hit-call score of the fitted dose curve at least 0.9, where 1 is the maximum; inconclusive means response in the unintended direction; inactive means score below 0.9.
assay: TOX21_p53_BLA_p2_viability: Viability Assessment in the Tox21 HCT-116 p53 Agonism Beta-lactamase Assay, Phase 2 (AID 2283591);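 further: compound exposure lasted 16 h at 37 °C; actives lower the ATP signal meaning cytotoxicity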
Outline: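 Cytotoxicity readout: CellTiter-Glo ATP luminescence, 30 min at room temperature, after the beta-lactamase read. Cells were HCT116 exposed 16 h at 37C to compounds pin-transferred at 217-fold dilution from DMSO stocks.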

With `CCC(CO)CO` as the compound, how does the outcome read?
Its outcome is “inactive”.

For `COC(=O)c1ccc2cc(C(=O)OC)ccc2c1`, which outcome is on record?
The outcome was “inactive”.

With `O=C(Oc1ccccc1)c1ccc2ccccc2c1O` as the compound, how does the outcome read?
The outcome was “inactive”.

For `CCCCCCCCC(=O)OCC`, which outcome is on record?
The outcome was “inactive”.

For `[Cl][Bi]([Cl])([c]1ccccc1)([c]1ccccc1)[c]1ccccc1`, which AC50 is on record?
Its AC50 is 13.9 µM (active).

With `C[Si](C)(CCCN)O[Si](C)(C)CCCN` as the compound, how does the outcome read?
The outcome was “inactive”.

With `O=c1c2ccccc2nnn1CCl` as the compound, how does the outcome read?
Its outcome is “inactive”.

Which outcome does the source give for `CC(C)CCCC(C)CC=O` (centres undefined) here?
The outcome was “inactive”.

With `O=C(Cl)c1cc(C(=O)Cl)cc(C(=O)Cl)c1` as the compound, how does the outcome read?
The outcome was “inactive”.
